From PubChem BioAssay come the findings set out here.

Experiment [1] can be described thus: inhibitors of TNFa-induced NFkB p65 translocation, primary screen, imaging, HUVEC, MLSMR starter and 10KST1 sets (AID 438;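 active = inhibition above 20% together with a positive visual image hit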;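 also: compound added about 3h40 before a 20 min TNFalpha stimulation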;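 as to inhibition: signal is the nuclear over cytoplasmic p65 intensity ratio per well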). The following applies: HUVEC TNFa-induced p65 nuclear translocation; cell count: measured here: nuclei count (cytotoxicity indicator), at 2.08 µM unless noted; inhibition: at 2 µM, stronger effect = higher value unless noted.
Experiment [2] in a line: inhibitors of mutant huntingtin aggregation, primary screen, imaging, exon1htt(103Q)mCFP cells, high-content imaging (AID 483;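 active = visual image review flags a hit and inhibition of aggregation exceeds 20%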;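 also: compound exposure lasted 3 days before fixation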;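 as to nuclei count: percent of the per-plate median nuclei count of sample wells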). The following applies: exon1htt(103Q)mCFP cell line, aggregate imaging, at 2 µM; inhibition of aggregation: stronger effect = higher value; nuclei count: measured here: cell count, toxicity.
The nature of experiment [3]: inhibitors of E-selectin induction by TNFa, primary screen, imaging, HUVEC, immunofluorescence, MLSMR starter and 10KST1 sets (AID 487;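 active = visually confirmed hit in the image check and inhibition above 20%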;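 as to inhibition: signal is fraction of cell area covered by stained E-selectin grains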;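 as to nuclei count: 100% = median nuclei count of all wells on the same plate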). The following applies: HUVEC TNFalpha-induced E-selectin immunofluorescence imaging, at 2 µM; inhibition: stronger effect = higher value; nuclei count: measured here: cell number, toxicity.
Experiment [4] deals with Voltage-gated potassium channel subunit beta-2 (Rattus norvegicus) (UniProt P62483). Description: KvBeta enzyme negative modulators, primary screen, biochemical, NADPH fluorescence (AID 622;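 active = fluorescence slope higher than the sample average by over 3 SD, cut at about -0.22 in these data, passing the limit was not always enough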;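 also: slope of raw intensity against log time taken from 70 to 1610 s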). As to conditions: recombinant KvBeta, 4-cyanobenzaldehyde reduction, at 10 µM, stronger effect = higher value.
Chain of Voltage-gated potassium channel subunit beta-2 (Rattus norvegicus) (P62483 whole entry, looked up): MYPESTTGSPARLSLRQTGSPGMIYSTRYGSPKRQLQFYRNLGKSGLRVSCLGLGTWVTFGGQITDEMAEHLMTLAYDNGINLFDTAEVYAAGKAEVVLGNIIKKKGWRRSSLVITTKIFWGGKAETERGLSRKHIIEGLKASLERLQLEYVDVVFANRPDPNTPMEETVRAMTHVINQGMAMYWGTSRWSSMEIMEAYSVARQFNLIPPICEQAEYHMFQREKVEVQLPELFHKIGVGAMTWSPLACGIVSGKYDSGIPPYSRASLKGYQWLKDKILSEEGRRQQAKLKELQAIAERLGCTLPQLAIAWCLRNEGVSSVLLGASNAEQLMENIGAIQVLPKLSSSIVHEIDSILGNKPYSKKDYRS
Experiment [5] has the same target. Description: KvBeta positive modulators, primary screen, biochemical, NADPH fluorescence (AID 623;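 active = NADPH fluorescence slope more negative than the mean of all samples by about 3 SD, 99.7% confidence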;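 also: fluorescence intensity change per second fitted from 20 to 320 s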). The following applies: Recombinant KvBeta, NADPH fluorescence decrease slope, 10 min; at 10 µM; stronger effect = lower value.
For experiment [6], the target named is Alpha-2C adrenergic receptor (Homo sapiens) (UniProt P18825). Description: modulators of alpha2C/GIRK thallium flux, primary screen, cell-based, HEK293 alpha2C/GIRK1/2 (AID 624;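 active = fluorescence slope after compound addition differing from the mean of all screened samples at 99.7% confidence, in either direction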;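 also: slope of fluorescence ratio to pre-addition baseline per second over 15 to 24 s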). The following applies: thallium flux BTC fluorescence, at 10 µM, actives lie on both sides.
Chain of Alpha-2C adrenergic receptor (Homo sapiens) (P18825 whole entry, looked up): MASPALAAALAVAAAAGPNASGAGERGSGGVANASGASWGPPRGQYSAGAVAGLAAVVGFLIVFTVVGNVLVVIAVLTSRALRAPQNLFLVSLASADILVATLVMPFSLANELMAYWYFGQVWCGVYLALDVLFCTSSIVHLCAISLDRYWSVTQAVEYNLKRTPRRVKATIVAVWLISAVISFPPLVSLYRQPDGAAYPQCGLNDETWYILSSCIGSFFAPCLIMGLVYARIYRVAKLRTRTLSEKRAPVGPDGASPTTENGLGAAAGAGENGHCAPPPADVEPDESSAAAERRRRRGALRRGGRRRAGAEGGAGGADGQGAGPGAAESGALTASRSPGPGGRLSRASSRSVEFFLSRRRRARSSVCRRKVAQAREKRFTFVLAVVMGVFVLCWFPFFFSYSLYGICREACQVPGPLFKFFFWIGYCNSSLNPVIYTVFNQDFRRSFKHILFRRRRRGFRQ
Experiment [7] can be described thus: inhibitors of Sendai virus-induced IRF3 signaling, primary screen, TLR/RLR signaling modifier project, cell-based, Sendai virus stimulus, luciferase, 10K MLSCN set (AID 602276;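 active = inhibition at or above 50% at 10 µM; inactive = inhibition below 50%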;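 also: firefly luciferase from ISG56 promoter only with Renilla not read in this screen; 0% = Sendai virus plus DMSO and 100% = medium plus DMSO without virus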). The following applies: HEK293 RL24 IRF3 luciferase reporter, at 10 µM, stronger effect = higher value.
A short description of experiment [8]: inhibitors of poly I:C-induced TLR3 signaling, primary screen, cell-based, poly I:C stimulus, luciferase, 10K MLSCN set (AID 602277). The following applies: HEK293-TLR3 RL24 IRF3 luciferase reporter, at 10 µM, stronger effect = higher value.
The target of experiment [9] is Muscarinic acetylcholine receptor M4 (Homo sapiens) (UniProt P08173). As to the kind of experiment: compounds altering M4/GIRK thallium flux, either direction, primary screen, M4 allosteric agonist project, cell-based, HEK293 M4/GIRK, BTC-AM (AID 625;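 active = fluorescence slope after compound addition differing from the mean of all tested samples at 99.7% confidence, mostly higher but some lower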;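 also: thallium influx through GIRK channels coupled to M4 in HEK293 cells with BTC-AM dye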). The following applies: at 10 µM, actives lie on both sides.
Chain of Muscarinic acetylcholine receptor M4 (Homo sapiens) (P08173 whole entry, looked up): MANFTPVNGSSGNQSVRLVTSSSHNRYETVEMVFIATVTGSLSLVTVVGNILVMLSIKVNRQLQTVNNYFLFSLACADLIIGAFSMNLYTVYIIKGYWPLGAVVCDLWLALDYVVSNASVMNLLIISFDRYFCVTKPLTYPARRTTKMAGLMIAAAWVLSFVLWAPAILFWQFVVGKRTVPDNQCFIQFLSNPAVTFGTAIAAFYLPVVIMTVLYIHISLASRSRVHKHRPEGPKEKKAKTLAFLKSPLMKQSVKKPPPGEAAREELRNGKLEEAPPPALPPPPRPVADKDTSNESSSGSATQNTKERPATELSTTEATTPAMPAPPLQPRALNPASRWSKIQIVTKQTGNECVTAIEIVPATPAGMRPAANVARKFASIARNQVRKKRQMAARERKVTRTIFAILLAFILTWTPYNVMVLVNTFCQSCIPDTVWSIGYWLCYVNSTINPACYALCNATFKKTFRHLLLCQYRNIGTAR
A short description of experiment [10]: inhibitors of larval lipid processing in zebrafish, primary screen, whole organism, PED6 fluorescence, gall bladder and intestine (AID 686;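 active = a full or partial loss of lipid-probe fluorescence in the fish gall bladder, intestine or both, judged by eye; inactive = no fluorescence loss, or compound toxic to the fish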;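 also: larvae 5 to 7 days old with five fish per well; signal comes from phospholipase A2 cleavage of quenched PED6 carried via bile; overnight exposure to compound and PED6 before scoring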). As to conditions: Zebrafish larvae PED6 lipid processing, fluorescence scoring.

Calls of active or inactive are those of the source.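 The calls were made as follows, unless noted: active = inhibition of the reporter signal at or above 50%; inactive = inhibition below 50%.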

In the case of `COc1ccc(N2CCN(CCCN)CC2)cc1`, in experiment [1], the cell count stood at 356. The inhibition is 2.8% (inactive) in [1], -21% (inactive) in experiment [3], 11.2% (inactive) in experiment [7] and 15.4% (inactive) in experiment [8]. For the same compound, the inhibition of aggregation in experiment [2] is -5.7% (inactive). Further, the nuclei count turned out to be 106% in experiment [2] and 113% in experiment [3]. Besides, the fluorescence slope in experiment [4] is -0.603 (inactive). For the same compound, the NADPH fluorescence slope in [5] is -1.3e-05 (inactive). Further, the slope in [6] is 0.00595 (inactive).

Consider `CC(=O)C1C(=O)NC23CCCCC2C1c1ccccc1O3` (stereo not given), for which the cell count in [1] was 622. For the same compound, the inhibition was 3.3% (inactive) in experiment [1], 25.3% (inactive) in experiment [3], 4.02% (inactive) in experiment [7] and 14.8% (inactive) in [8]. The inhibition of aggregation in experiment [2] was 2.2% (inactive). In addition, the nuclei count was found to be 109% in experiment [2] and 99.5% in experiment [3]. Besides, the fluorescence slope in [4] was -0.357 (inactive). Moreover, in experiment [5], the NADPH fluorescence slope was 4e-05 (inactive). Besides, in [6], the slope is 0.0063 (inactive).

In turn, `COC(=O)c1ccccc1-n1c(C)nc2ccccc2c1=O` registered a cell count in [1] of 328. The inhibition in experiment [1] is -4.4% (inactive); in [3] it was -140% (inactive); in experiment [7] it was -2.94% (inactive); in experiment [8] it was -2.38% (inactive). Further, the inhibition of aggregation in [2] was -24.8% (inactive). Moreover, the nuclei count in experiment [2] is 103%; in [3], 115%. Further, the results for the fluorescence slope in experiment [4] and in experiment [9] were -0.605 (inactive) and 0.00587 (inactive), respectively. Further, the NADPH fluorescence slope in [5] is 4.4e-06 (inactive).

`c1cncc(CNC2=NCCCCC2)c1`: in experiment [1], the cell count was determined as 315. Further, the inhibition was 2.9% (inactive) in [1], -154% (inactive) in experiment [3], 5.89% (inactive) in [7] and 24.1% (inactive) in experiment [8]. The inhibition of aggregation in experiment [2] is 2.4% (inactive). Besides, the nuclei count turned out to be 114% in [2] and 127% in experiment [3]. Also, in [4], the fluorescence slope is -0.469 (inactive). Also, the NADPH fluorescence slope in [5] was -0.000124 (inactive). The slope in experiment [6] is 0.0069 (inactive).

Compound `Cn1c(=O)cc(SCC(=O)N2CCC3(CC2)OCCO3)c2ccc(Cl)cc21` registered a cell count in [1] of 442. Besides, the inhibition in [1] is 0.9% (inactive); in experiment [3] it was 22.8% (inactive); in experiment [7], 32.3% (inactive); in experiment [8] it was 38.4% (inactive). Besides, the inhibition of aggregation in [2] was 7.2% (inactive). The nuclei count in experiment [2] came to 84.4%; in [3], 106%. Besides, the fluorescence slope was -0.556 (inactive) in [4] and 0.00629 (inactive) in experiment [9]. The NADPH fluorescence slope in [5] is -3.6e-05 (inactive).

In experiment [1], `CC(C)OCCCNC(=O)c1c(N)n(Cc2cccs2)c2nc3ccccc3nc12` registered a cell count of 434. Besides, the inhibition in experiment [1] is -9.3% (inactive); in experiment [3], 4.6% (inactive); in experiment [7] it was 14.8% (inactive); in experiment [8], 37.4% (inactive). Besides, the inhibition of aggregation in [2] is 17.9% (inactive). Besides, the figures for the nuclei count in experiment [2] and in experiment [3] were 90.9% and 134%, respectively. The fluorescence slope in experiment [4] was -0.212 (inactive). In addition, the NADPH fluorescence slope in experiment [5] was 1.8e-05 (inactive). Further, the slope in experiment [6] was 0.00386 (inactive).

With `Cc1cc(NC(=O)COC(=O)c2c(C)nn(Cc3ccccc3)c2Cl)no1`, in experiment [1], the cell count worked out at 346. The inhibition in experiment [1] was 7.3% (inactive); in experiment [3], -68.8% (inactive); in [7], 3.25% (inactive); in experiment [8] it was 12.9% (inactive). In experiment [2], the inhibition of aggregation was -4.8% (inactive). Also, the nuclei count in experiment [2] amounted to 90.6%; in experiment [3] it was 109%. Moreover, the fluorescence slope in experiment [4] is -0.377 (inactive); in experiment [9], 0.00868 (inactive). The NADPH fluorescence slope in [5] is -0.000127 (inactive).

`O=C(c1ccc(CS(=O)(=O)c2ccccc2)o1)N1CCC2(CC1)OCCO2` showed a cell count in experiment [1] of 379. For the same compound, the inhibition is 8% (inactive) in experiment [1], -80.2% (inactive) in [3], -15.4% (inactive) in experiment [7] and -9.63% (inactive) in experiment [8]. Further, the inhibition of aggregation in [2] is -2% (inactive). Moreover, the nuclei count in experiment [2] was 97%; in experiment [3], 107%. Also, the fluorescence slope in experiment [4] was -0.523 (inactive); in experiment [9] it was 0.00484 (inactive). Further, in experiment [5], the NADPH fluorescence slope was -0.000178 (inactive).

`CN(C)CCN=Cc1c(O)n(-c2cccc3ccccc23)c(=O)[nH]c1=O`: the cell count in experiment [1] amounted to 569. For the same compound, the inhibition in experiment [1] was 0% (inactive); in [3], 25.9% (inactive); in experiment [7] it was 14% (inactive); in experiment [8] it was 11.3% (inactive). The inhibition of aggregation in experiment [2] is -6.8% (inactive). The nuclei count in [2] stood at 107%; in experiment [3] it was 110%. Also, the fluorescence slope in experiment [4] was -0.419 (inactive). Moreover, the NADPH fluorescence slope in [5] is -4.5e-05 (inactive). Moreover, the slope in [6] is 0.00451 (inactive).

`OC(CNC1CCCCC1)c1ccccc1` (stereo not given): the cell count in [1] came to 317. The inhibition was -2.5% (inactive) in experiment [1], -91.2% (inactive) in [3], 10.6% (inactive) in experiment [7] and 22.6% (inactive) in experiment [8]. In experiment [2], the inhibition of aggregation was 17.9% (inactive). In addition, the nuclei count in [2] is 107%; in [3] it was 105%. Moreover, in experiment [4], the fluorescence slope is -0.399 (inactive). Also, the NADPH fluorescence slope in experiment [5] was -4.1e-05 (inactive). Further, the slope in experiment [6] is 0.00434 (inactive). The compound was called inactive in experiment [10].

For the compound `COc1ccc(C2NCc3ccc4c(c3-n3cccc32)OCO4)cc1O` (stereo not given), in [1], the cell count worked out at 479. The inhibition is 9.5% (inactive) in experiment [1], -140% (inactive) in experiment [3], 27.9% (inactive) in experiment [7] and 83% (active) in experiment [8]. Besides, in experiment [2], the inhibition of aggregation was -349% (inactive). Moreover, the nuclei count in experiment [2] came to 0.8%; in experiment [3] it was 99%. Further, the fluorescence slope in experiment [4] was -0.458 (inactive); in [9], 0.00468 (inactive). Further, the NADPH fluorescence slope in experiment [5] is -4.4e-05 (inactive).

In turn, `CCCCCCC(N)CC(=O)O` (stereo not given) registered a cell count in experiment [1] of 689. Besides, the inhibition is 2.4% (inactive) in [1], 42.8% (inactive) in [3], 9.07% (inactive) in experiment [7] and 28% (inactive) in experiment [8]. Further, the inhibition of aggregation in [2] is -9.8% (inactive). Further, the nuclei count in [2] is 116%; in [3] it was 80.1%. Also, the fluorescence slope in experiment [4] is -0.456 (inactive). The NADPH fluorescence slope in experiment [5] is -3e-05 (inactive). For the same compound, the slope in experiment [6] is 0.00377 (inactive).

In turn, `OCC12COC3c4ccccc4C(OC1)N32` (stereo not given) came in with a cell count in [1] of 478. Besides, the inhibition in experiment [1] was -7.1% (inactive); in experiment [3] it was -7.2% (inactive); in experiment [7], 5.14% (inactive); in [8], 12.6% (inactive). Moreover, the inhibition of aggregation in experiment [2] was -0.1% (inactive). The figures for the nuclei count in [2] and in experiment [3] were 109% and 112%, respectively. The fluorescence slope in [4] is -0.538 (inactive); in [9], 0.00589 (inactive). For the same compound, the NADPH fluorescence slope in experiment [5] is -4.5e-06 (inactive).

In [1], `Cc1ccc(CS(=O)(=O)CCC(=O)N2CCC3(CC2)OCCO3)cc1` gave a cell count of 463. Moreover, the inhibition in experiment [1] is 6% (inactive); in experiment [3], -31.5% (inactive); in experiment [7], 13.7% (inactive); in [8] it was 16.9% (inactive). Further, the inhibition of aggregation in experiment [2] was -8.2% (inactive). The nuclei count in [2] came out at 111%; in experiment [3], 109%. Moreover, the fluorescence slope is -0.573 (inactive) in experiment [4] and 0.00375 (inactive) in experiment [9]. In addition, the NADPH fluorescence slope in experiment [5] is -6.6e-05 (inactive).
